# IL-1B inflam inh – inflammasome signaling inhibition, IL-1 beta readout | 360,000 tested, 4.7% active | THP-1 LPS/ATP IL-1B secretion, AlphaLISA, 16 h; active compounds read low | activity change, % at 57.5 µM | AID 743279; in the data active = activity change below about -50%; inconclusive = mostly about -30% to -49%; note: % is set by controls: 0 for no effect and ±100 for the full control effect
#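 Secreted IL-1B measured by AlphaLISA bead assay after 16 h compound exposure of THP-1 cells; compounds (final up to 57.5 uM) added 1 h before LPS (250 ng/mL) and ATP (1.25 mM) stimulation; lower signal means less secretion.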
# HepG2 tox – HepG2 cytotoxicity, counter-screen for TGF-b inhibitors; HepG2 CAGA-GFP viability, ATP luminescence, 18 h; Potency, µM (titrated, usually from 46.1 µM), for the others: top-dose activity change, negative = cytotoxicity, actives largely listed as cytotoxic; 410,000 tested, 0.76% active; AID 588856; note: potency is the fitted concentration of half-maximal effect
#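 CellTiter-Glo luminescence gave cytotoxicity after 18 hours at 37 degrees C. The cells were HepG2 CAGA-GFP in 1% FBS DMEM, stimulated with 500 pg/mL TGF-beta after compound addition. %Activity was normalised to no-cell wells (complete cell-killing) and DMSO (no toxicity), and curves were fitted and classified.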
# TGFb SMAD3 inh – inhibitors of TGF-b signaling | HepG2 CAGA-GFP TGF-b/SMAD3 reporter, GFP fluorescence, 18 h; TGF-beta stimulated, 500 pg/mL final | Potency, µM (top dose mostly 46.1 µM), without a hit: at the highest dose activity, negative = inhibition, actives largely listed as inhibitors | 410,000 tested, 1.2% active | AID 588855; note: potency is the fitted concentration of half-maximal effect; % is set by controls: 0 for no effect and ±100 for the full control effect; nearly all actives have a fitted effect of over 65% in size
#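 Inhibition was scored as loss of TGF-beta-induced (500 pg/mL final, 18 hours, 37 degrees C) GFP in HEPG2 cells carrying a CAGA-GFP reporter, in DMEM with 1% FBS. Well GFP was summed per cell; Activity was normalised to unstimulated and stimulated DMSO wells, then concentration-response fitting.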
# TDP1 block – inhibitors of human tyrosyl-DNA phosphodiesterase TDP1. recombinant TDP1, AlphaScreen DNA substrate cleavage. Potency, µM (highest dose often 130 µM), inactives show top-dose activity change, negative = inhibition, most hits filed as inhibitors. 350,000 tested, 0.28% active. AID 485290. Q9NUW8; note: potency is the fitted concentration of half-maximal effect; % is set by controls: 0 for no effect and ±100 for the full control effect; nearly all actives have a fitted effect of over 40% in size
# Target sequence (Q9NUW8 whole entry, looked up): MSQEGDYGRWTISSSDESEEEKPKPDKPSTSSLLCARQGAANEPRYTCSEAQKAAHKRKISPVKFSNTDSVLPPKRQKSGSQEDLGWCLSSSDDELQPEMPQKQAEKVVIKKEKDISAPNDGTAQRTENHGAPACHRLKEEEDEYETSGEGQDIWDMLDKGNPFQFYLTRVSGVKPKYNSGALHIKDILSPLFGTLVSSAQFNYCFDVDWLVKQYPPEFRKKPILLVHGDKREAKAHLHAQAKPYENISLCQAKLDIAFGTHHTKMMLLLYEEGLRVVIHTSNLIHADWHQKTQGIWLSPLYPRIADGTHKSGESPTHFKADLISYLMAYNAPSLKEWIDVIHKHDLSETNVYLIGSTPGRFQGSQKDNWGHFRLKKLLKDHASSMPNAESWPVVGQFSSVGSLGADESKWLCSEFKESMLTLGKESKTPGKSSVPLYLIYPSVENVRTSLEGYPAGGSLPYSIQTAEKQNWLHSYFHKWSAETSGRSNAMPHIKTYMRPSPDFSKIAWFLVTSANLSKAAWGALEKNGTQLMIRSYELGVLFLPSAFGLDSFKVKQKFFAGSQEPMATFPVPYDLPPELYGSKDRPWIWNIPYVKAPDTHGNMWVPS
#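 Here, a 5' biotin and 3' phosphotyrosine-FITC DNA oligonucleotide reports Tdp1 activity: intact substrate bridges AlphaScreen beads, while cleavage leaves a 3' phosphate and drops signal. All incubations at room temperature.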
# TDP1 cell CPT – growth inhibition of DT40 Tdp1-/-;hTDP1 cells with camptothecin (screen for TDP1 inhibitors). chicken DT40 Tdp1-/-;hTDP1 cells + 20 nM CPT, ATP luminescence, 48 h. Potency, µM (doses to about 46.2 µM), for the others: at the highest dose activity change, negative = growth inhibition, actives largely listed as inhibitors. 420,000 tested, 12% active. AID 686979; note: potency is the fitted concentration of half-maximal effect; % is set by controls: 0 for no effect and ±100 for the full control effect; nearly all actives have a fitted effect of over 55% in size
#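 Chicken DT40 Tdp1-/- cells stably complemented with human TDP1 were seeded at 400 cells/well in medium containing 20 nM camptothecin, exposed to pin-transferred compounds, and grown at 37 °C for at least 48 hr. Viability was read as ATP luminescence.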
# TDP1 cell noCPT – qHTS for Inhibitors of human tyrosyl-DNA phosphodiesterase 1 (TDP1): qHTS in cells in absence of CPT; DT40 Tdp1-/- hTDP1 cells, no CPT, ATP luminescence, 48 h; Potency, µM (highest dose often 46.2 µM), for the others: top-dose activity change, negative = growth inhibition, hits mostly inhibitors; 420,000 tested, 15% active; AID 686978, 2013; note: potency is the fitted concentration of half-maximal effect; % is set by controls: 0 for no effect and ±100 for the full control effect; nearly all actives have a fitted effect of over 55% in size
#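 Chicken DT40 Tdp1-/- cells stably complemented with human TDP1 were seeded at 400 cells/well with DMSO in place of 20 nM camptothecin. After compound pinning, cells grew at least 48 hr at 37 °C; viability read by CellTiter-Glo luminescence.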
# * hit, by the source's call; ? = inconclusive; . = not tested or not shown; [ ] = remark or other dose. A selection: hits, their analogues and other compounds. The true share with any hit is near 19%. Unless noted, calls come from the whole dose curve; as a rule, active = well fitted curve in the direction sought with a large enough effect; inconclusive = small, poorly fitted or top-dose-only effect, or another doubt; inactive = no such curve, though single readings can be large; an effect the other way counts as inactive or inconclusive.
SMILES,IL-1B inflam inh,HepG2 tox,TGFb SMAD3 inh,TDP1 block,TDP1 cell CPT,TDP1 cell noCPT
Cc1noc(C)c1S(=O)(=O)N1CCc2nc(COc3ccccc3)c3c(c2C1)CO[C@@H](C)C3,.,.,.,7%[12.3 µM],.,.
COC(CN(C)C(=O)c1ccc2c(c1)NC(=O)c1ccccc1S2)OC,5,-9%,-4%,.,-3%,-13%
O=C1NC(Cc2ccccc2)c2nc3cc(F)c(F)cc3c(=O)n2-c2cc3ccccc3cc21 (stereo not drawn),-5,-21%,-2%,.,23µM*,18µM*
O=C1C(=O)C(c2cc(O)c(O)c(O)c2)Oc2cc(O)cc(O)c21 (stereo not drawn),.,8%,-6%,.,?,?
Cc1ccc2c(c1)N(C(=O)NCc1ccccc1)CCO2,.,-12%,?,1%,0%,-8%
COc1ccc(CCNC(=O)/C=C/c2ccc(OC)c(S(=O)(=O)N3CCOCC3)c2)cc1,12,-47%,2%,1%,?,5.8µM*
COc1ccc(C(c2nnnn2CCc2ccccc2)N2CCN(C3CCCC3)CC2)cc1 (stereo not drawn),?,-21%,-7%,5%,?,-16%
COc1ccccc1CNC(=O)c1cccc(Nc2nc3ccccc3n3nnnc23)c1,.,9%,?,0%,?,?
CN1OC[C@@H]2CN(S(=O)(=O)c3cccc4ccccc34)[C@H](c3ccc(-c4cccnc4)cc3)C[C@@H]21,-19,-26%,4%,.,?,18µM*
Cc1ccc(-n2cccc2C(=S)N=P(N(C)C)(N(C)C)N(C)C)cc1,-59*,-62%,?,5%,2.1µM*,1.6µM*
COc1cc(OC)c(C(=O)C=Cc2ccc(OC)c(OC)c2)c(OC)c1,-101*,-40%,-4%,.,?,?
CCN(CC)C(=O)CSc1nc2ccccc2c(=O)n1CC1CCCCC1,-25,-24%,0%,4%,23µM*,16µM*
CCOC(=O)C1=C(C)NC(C)=C(C(=O)OCCNC(=O)c2cccnc2)C1c1cccc([N+](=O)[O-])c1 (stereo not drawn),-59*,3%,5%,5%,23µM*,?
CC(C)CN1CCN(Cc2cnc(-c3ccc(Cl)cc3)nc2)CC1CCO (stereo not drawn),15,-55%,-24%,-7%,?,?
Cc1sc2c(c1C)c(=O)n(-c1cccc(C(F)(F)F)c1)c(=O)n2Cc1ccc(F)cc1,.,1%,11%,-1%,?,?
Cc1ccc(C(C(=O)NC2CCCC2)N(C(=O)CNC(=O)c2ccco2)c2ccccc2)o1 (stereo not drawn),-5,-3%,4%,-11%,6%,0%
CCOC(=O)c1cnc2c(C(=O)OC)cccc2c1NCCN1CCOCC1,2,-103%,?,-2%,-1%,10%
Cc1ccc2[nH]cc(C(=O)NCc3cccs3)c(=O)c2c1,-71*,-2%,-1%,0%,23µM*,23µM*
CCOc1ccccc1NC(=O)c1cc(=O)c2ccccc2o1,6,3%,13%,1%,5%,-12%
CCCCCN(CCCCC)C(=O)[C@H](CCC(=O)O)NC(=O)[C@H](Cc1ccc(OP(=O)(O)O)cc1)NC(C)=O,.,.,.,10%,.,.
CCCCN1CC(COCc2ccccc2)Oc2cccc(Oc3ccc(C)cc3)c2S1(=O)=O (stereo not drawn),16,-51%,-8%,.,8.2µM*,7.3µM*
O=S1(=O)c2ccc(Br)cc2N2CCC[C@@H]2CN1C1CC1,19,-16%,-23%,.,?,?
CCC(=O)N1CCc2cc(Br)cc(S(=O)(=O)CCC(=O)Nc3ccc(C)c(C)c3)c21,.,-3%,-13%,5%,12%,1%
COc1ccccc1CNC(=O)c1ccc2nc(N3CCCCC3)sc2c1,.,-2%,10%,3%,?,?
